# Measurements taken from PubChem BioAssay AID2318 (National Center for Advancing Translational Sciences (NCATS), 2010).
# Some of the results follow. Inconclusive results are not listed. Values without a mark were called inactive. Calls of active or inactive are those of the source. Calls follow the shape of the full dose curve.
# Experiment: Cycloheximide Counterscreen for Small Molecule Inhibitors of Shiga Toxin (Confirmatory); as to activity (activation): 0% is about no effect
# Settings: protein synthesis reporter, Shiga toxin assay; series mostly up to 38.3 µM; activity (activation): at the top concentration
# Potency is read from the fitted curve at half-maximal effect.
SMILES,activity (activation),Potency
CCOc1ccc(NC(=O)Nc2ccc(N(C)C(C)=O)cc2)cc1,-0.368%,
CSCc1cc(N2CCOCC2)nc(SCc2ccc(Cl)cc2Cl)n1,0.955%,
O=C(c1cc(-c2cccc(O)c2)on1)N1CCc2ccccc2C1,6.25%,
C=CCNC(=O)c1ccc(C)c(Br)c1,0.854%,
COc1ccc(-c2noc(COc3ccc(Cl)c(C)c3)n2)cc1,-0.685%,
CCN1CCN(Cc2c(O)ccc3c(=O)c(-c4ccc(OC)c(OC)c4)c(C(F)(F)F)oc23)CC1,0.38%,
COc1ccc(C(=O)Nc2ccccc2C(=O)NCc2ccco2)cc1,-0.236%,
Cc1cc(C(=O)COC(=O)C2CC2)c(C)n1-c1ccc(F)cc1,,2000 nM (active)
CN(Cc1nc2ccc(F)cc2[nH]1)Cc1nc(CC2CC2)no1,0.109%,
Cc1nc(SCC(=O)Nc2cc(C)on2)c2c3c(sc2n1)CCCC3,-1.97%,
COc1ccccc1N1N=C(c2cccs2)CC1c1ccccc1 (stereo not drawn),-0.737%,
COc1ccc(N(CCC#N)S(=O)(=O)c2ccc(Cl)cc2)cc1,-0.698%,
COc1ccc(S(=O)(=O)Nc2ccc3c(c2)OCO3)cc1Cl,4.32%,
Cc1ccc(-c2cc(C(=O)N3CCc4ccccc4C3)no2)cc1,8.15%,
CCCc1nc2ccccc2c(=O)n1NC(=O)c1c(O)c2ccccc2[nH]c1=O,-5.8%,
O=C(COC(=O)c1cccs1)Nc1ccccc1Cl,-0.535%,
Nc1nonc1C(=O)NCCc1ccccc1,2.33%,
CC(=O)c1ccc(N2CCN(C(=O)c3ccc4nc[nH]c4c3)CC2)cc1,6.86%,
